PubChem BioAssay (EPA / NIEHS)
“And” between values parts separate entries of the source, which are not always exact repeats. Equal entries are not always repeated. Some compounds were tested as several samples or in several runs, with calls that do not always agree. The source made the active and inactive calls. Rule for the calls: active = hit-call score of the fitted dose curve at least 0.9, where 1 is the maximum; inactive = score below 0.9.

Each compound was assayed on Secreted IgG (sIgG), gene 3500 (assay: BSK_BT_sIgG: BioMAP Diversity Plus: BT Assay for Secreted IgG (sIgG) Biomarker Activity (AID 2284226)). Details: primary human B cells with PBMC.
Method: BSK_BT is a cell-based, multiplexed-readout assay that uses B cell and peripheral blood mononuclear cells, a human vascular primary cell co-culture, with measurements taken at 24 hours after chemical dosing in a microplate: 96-well plate.BSK_BT_sIgG is an assay component measured in the BSK_BT assay. It measures secreted IgG related to regulation of gene expression using ELISA technology.Data from the assay component BSK_BT_sIgG was analyzed at the endpoint, BSK_BT_sIgG, in the positive analysis fitting direction relative to DMSO as the negative control and baseline of activity. Using a type of cytokine quantitation reporter, gain or loss-of-signal activity can be used to understand protein changes. To generalize the intended target to other relatable targets, this assay endpoint is annotated to the 'immunoglobulin' intended target family, where the subfamily is 'IgG'.
The levels of cell surface (or secreted, indicated by the prefix "s") biomarker endpoints were measured by ELISA. Overt cytotoxicity to cells in confluent adherent cultures (all systems other than the BT system) was assessed by measuring total protein levels using sulforhodamine B (SRB) staining in parallel cultures at the time of biomarker measurements, indicated as SRB endpoints. For proliferation assays for adherent cell types, individual cell types are cultured at sub-confluence and relative cell numbers quantified by SRB staining at time points optimized for each system (48 h: 3C and CASM3C systems; 72 h: BT and HDF3CGF systems; 96 h: SAg system). SRB was performed by staining cells with 0.1% SRB after fixation with 10% TCA and reading wells at 560 nm.Viability and proliferation of PBMC (T cells) was quantified by Alamar Blue reduction for the SAg and BT systems. For PBMC viability (referred to as PBMC Cytotoxicity within the assay endpoint names), cells were plated (75,000/well in a 96-well plate) and then chemical samples added for 1 h before addition of activators, SEB and TSST-1 (20 ng/mL final concentration each). Cells were incubated for 90 h. Then, Alamar Blue (20 uL/well) (Invitrogen, Cat DAL1100) was added for 6 h, and the plates were read with a fluorescence microplate reader at 546/580 nm (excitation/emission). For PBMC proliferation, cells were plated and activated as above but incubated for only 16 h prior to addition of Alamar Blue. Plates were read after 6 h.

| Compound | outcome | AC50 |
| --- | --- | --- |
| C=C(C)C(=O)OCCC(F)(F)C(F)(F)C(F)(F)C(F)(F)C(F)(C(F)(F)F)C(F)(F)F | inactive | – |
| CC(=O)Nc1ccc(N=Nc2cc(C)ccc2O)cc1 | – | 9.61 µM (active) |
| FC1CC(F)(F)C(F)(F)C1(F)F (stereo not given) | inactive | – |
| FC(F)(Br)C(F)(F)C(F)(F)C(F)(F)C(F)(F)C(F)(F)Br | inactive | – |
| FC(F)(F)C(F)(F)C(F)(F)C(F)(F)C(F)(F)C(F)(F)C(F)(F)I | inactive | – |
| FC(F)(F)C(F)(F)C(F)(F)C(F)(F)C(F)(F)C(F)(F)C(F)(F)C(F)(F)F | inactive | – |
| O=C(O)C(F)(OC(F)(F)C(F)(OC(F)(F)C(F)(OC(F)(F)C(F)(F)C(F)(F)F)C(F)(F)F)C(F)(F)F)C(F)(F)F (stereo not given) | inactive | – |
| O=C(O)C(F)(F)C(F)(F)C(F)(F)C(F)(F)F | inactive | – |
| CCc1c(Br)c(Br)c(Br)c(Br)c1Br | inactive | – |
| FC(F)(F)C(F)(F)C(F)(F)CI | inactive | – |
| OCCCC(F)(F)C(F)(F)C(F)(F)F | inactive | – |
| NC(=O)C(F)(F)C(F)(F)C(F)(F)C(F)(F)F | inactive | – |
| FC(F)(F)C(F)(F)CNCC(F)(F)C(F)(F)F | inactive | – |
| FC(F)(F)C(F)(F)C(F)(F)C(F)(F)C(F)(F)C(F)(F)CCS | inactive | – |
| CC(C)(C)C(=O)CC(=O)C(F)(F)C(F)(F)C(F)(F)F | inactive | – |
| C=C(C)C(=O)OCC(F)(F)C(F)(F)C(F)(F)C(F)(F)C(F)(F)C(F)(F)C(F)(F)F | inactive | – |
| CCCCNc1ccccc1 | inactive | – |
| CS(C)(=O)=O | inactive | – |
| CO[Si](OC)(c1ccccc1)c1ccccc1 | inactive | – |

| Compound | outcome | AC50 |
| --- | --- | --- |
| O[Si](c1ccccc1)(c1ccccc1)c1ccccc1 | – | 14.1 µM (active) |
| CCCCCCCCCCCCCCCC[N+](C)(C)Cc1ccccc1 | – | 0.274 µM (active) |
| C=CC/C=C/C/C=C/C/C=C/C | inactive | – |
| O=S(=O)(OCCOC(F)(F)F)C(F)(F)F | inactive | – |
| C=CC(F)(F)C(F)(F)C(F)(F)C(F)(F)C(F)(F)C(F)(F)C(F)(F)C(F)(F)C=C | inactive | – |
| C=CC(F)(F)C(F)(F)C(F)(F)C(F)(F)C(F)(F)C(F)(F)C(F)(F)C(F)(F)F | inactive | – |
| OCC(F)(F)C(F)(F)C(F)(F)C(F)(F)C(F)(F)C(F)(F)F | inactive | 43.9 µM (active) |
| O=C(O)C(F)(F)C(F)(F)F | inactive | – |
| FC(F)(F)C(F)(F)C(F)(F)C(F)(F)C(F)(F)C(F)(F)C(F)(F)C(F)(F)CCS | inactive | – |
| C=C(C)C(=O)OCC(F)(F)C(F)(F)C(F)(F)F | inactive | – |
| O=C(O)C=C(C(F)(F)F)C(F)(F)F | – | 46 µM (active) and 43.1 µM (active) |
| O=C(O)C(F)(OC(F)(F)C(F)(OC(F)(F)C(F)(F)C(F)(F)F)C(F)(F)F)C(F)(F)F (stereo not given) | inactive | – |
| O=C(O)C(F)(F)C(F)(F)OC(F)(F)F | inactive | – |
| CCCCOCCOCCOC(=O)CCCCC(=O)OCCOCCOCCCC | inactive | – |
| COC(=O)CCC(F)(F)C(F)(F)C(F)(F)C(F)(F)F | inactive | – |
| O=C(O)C(F)(F)C(F)(F)C(F)(F)C(F)(F)C(F)(F)C(F)(F)C(F)(F)C(F)(F)C(F)(F)C(F)(F)C(F)(F)C(F)(F)C(F)(F)F | inactive | – |
| OCC(F)(F)C(F)(F)C(F)(F)F | inactive | – |
| O=C(Cl)C(F)(F)C(F)(F)C(F)(F)C(F)(F)C(F)(F)C(F)(F)C(F)(F)C(F)(F)F | inactive | – |
| Cc1ccc(S(=O)(=O)OCC(F)(F)C(F)(F)C(F)(F)C(F)(F)C(F)(F)C(F)F)cc1 | inactive | 41.7 µM (active) |
